Results with a measured potency or affinity are listed apart. Active and inactive are the calls of the source.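 How the source made its calls: active means falling viability curve whose half-maximal potency lies within twice the top valid tested dose; inconclusive means flat curve with moderate signal loss, or unreliable curve fit; inactive means the rest.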

The nature of the experiment: HeLa cell cytotoxicity, dose response, cytotoxicity control, CellTiter-Glo luminescence, dry powder, set 2 (AID 720593). The note with it: HeLa viability, ATP luminescence (CellTiter-Glo), 72 h; series mostly up to 26 µM. For orientation: Cellular ATP, detected with luciferase, serves as a proxy for viable cell number.
`Cc1ccc(C(=O)Nc2nc(-c3ccccc3)cs2)o1`: the compound was classed as inactive.

With `FC(F)(F)c1cc(-c2nn[nH]n2)cc(C(F)(F)F)c1`, the compound was classed as inactive. Then `Cc1ccc(C(=O)Nc2nc(-c3ccccn3)cs2)cc1S(=O)(=O)N1CCOCC1`, with “inactive”; and `CC1CCN(S(=O)(=O)c2ccc(C(=O)Nc3nnc(C4=COCCO4)o3)cc2)CC1`, with “inactive”; and `Cc1nnc(NC(=O)c2ccc(S(=O)(=O)N3CCCCC3)cc2)o1`, with “inactive”. As for `Cc1cccc(NC(=O)CSc2ccc(-c3ccccn3)nn2)c1C`, the entry is “inactive”. As for `CC1CCN(S(=O)(=O)c2ccc(C(=O)Nc3nnc(-c4ccco4)o3)cc2)CC1`, the entry is “inactive”.
